Compounds without any hit were thinned out: in the full panel of roughly 83,000, 20% have a hit.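 Method: cells in 96-well plates; compound added at one concentration; 48 h incubation; percent growth measured; values under 10 scored active.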 Values without a mark were called inactive. Activity calls are given as the source filed them.

Test systems include HT29 colon; SNB-75 CNS; SNB-19 CNS; U251 CNS; PC-3 prostate; SK-MEL-5 melanoma; UACC-62 melanoma; LOX IMVI melanoma; SK-MEL-28 melanoma; SK-MEL-2 melanoma; EKVX NSCLC; SN12C renal; UO-31 renal; TK-10 renal; ACHN renal; CAKI-1 renal; CCRF-CEM leukemia; MOLT-4 leukemia; A498 renal.
Common to all, as to experiment: NCI-60 one-dose screen, 48 h (100 = growth as untreated, 0 = no growth, -100 = all killed)
What all share (conditions): 10 µM unless noted

With `COc1ccc(/C=N/OCC(O)CNCc2ccccc2)cc1OC1CCCC1` (stereo not given), the growth in the assay on HT29 colon was 104%; with SNB-75 CNS, 77.9%; with SNB-19 CNS, 95.2%; in the assay with U251 CNS it was 99.6%; with PC-3 prostate it was 86.7%; in the assay with SK-MEL-5 melanoma, 93.3%. Also, the growth was 98.3% in the assay with UACC-62 melanoma; 91.4% with LOX IMVI melanoma; 109% in the assay with SK-MEL-28 melanoma; 115% in the assay with SK-MEL-2 melanoma; 93.1% in the assay on EKVX NSCLC; 99.9% with SN12C renal. Moreover, the growth was 69.2% with UO-31 renal; 103% in the assay on TK-10 renal; 99.6% in the assay with ACHN renal; 84% with CAKI-1 renal; 113% in the assay with CCRF-CEM leukemia; 101% in the assay with MOLT-4 leukemia.
Consider `O=C1C2CC3C(CC2C(=O)[N]1[Sn]([c]1ccccc1)([c]1ccccc1)[c]1ccccc1)C1(Cl)C(Cl)=C(Cl)C3(Cl)C1(Cl)Cl` (stereo not given), for which the growth was -87.3% (active) in the assay on HT29 colon; -84.8% (active) in the assay on SNB-75 CNS; -97.4% (active) in the assay with SNB-19 CNS; -92.9% (active) in the assay with PC-3 prostate; -93.1% (active) in the assay on SK-MEL-5 melanoma; -95.7% (active) in the assay on UACC-62 melanoma. The growth is -66.7% (active) with LOX IMVI melanoma; -94.2% (active) with SK-MEL-28 melanoma; -93.5% (active) with SK-MEL-2 melanoma; -87.3% (active) in the assay on SN12C renal; -98.3% (active) with UO-31 renal; -100% (active) with TK-10 renal. Moreover, the growth was -99.8% (active) with ACHN renal; -92.8% (active) with CAKI-1 renal; -95.5% (active) in the assay on A498 renal; -43.3% (active) in the assay on CCRF-CEM leukemia; -46.1% (active) with MOLT-4 leukemia.
Regarding `COc1cc2oc(-c3ccc(O)cc3)cc(=O)c2c(O)c1I`, the growth with HT29 colon was 107%; in the assay on SNB-75 CNS, 99%; with SNB-19 CNS it was 95.9%; with U251 CNS it was 97%; in the assay with PC-3 prostate it was 97.5%; in the assay on SK-MEL-5 melanoma, 101%. In addition, the growth with UACC-62 melanoma was 102%; in the assay on LOX IMVI melanoma, 107%; in the assay on SK-MEL-28 melanoma, 108%; in the assay on SK-MEL-2 melanoma, 103%; in the assay on EKVX NSCLC, 87.8%; with SN12C renal, 100%. In addition, the growth in the assay on UO-31 renal is 93%; with TK-10 renal, 109%; in the assay with ACHN renal, 98.7%; in the assay with CAKI-1 renal, 96.6%; in the assay with CCRF-CEM leukemia it was 94.9%; with MOLT-4 leukemia, 111%.
Consider `FCOC(C(F)(F)F)C(F)(F)F`, for which the growth in the assay with HT29 colon is 107%; with SNB-75 CNS it was 109%; in the assay on SNB-19 CNS it was 108%; in the assay on U251 CNS, 94.1%; in the assay on SK-MEL-5 melanoma, 103%; in the assay on UACC-62 melanoma, 104%. The growth with LOX IMVI melanoma is 101%; with SK-MEL-28 melanoma, 126%; with EKVX NSCLC it was 107%; with SN12C renal it was 113%; with UO-31 renal it was 87%; in the assay on ACHN renal it was 104%. For the same molecule, the growth in the assay with CAKI-1 renal is 98.5%; with A498 renal, 95.3%; in the assay with CCRF-CEM leukemia, 101%; with MOLT-4 leukemia, 97.3%.
For the molecule `Brc1ccc(Br)nn1`, the growth with HT29 colon was -37.2% (active); in the assay on SNB-75 CNS it was 37.7%; in the assay with SNB-19 CNS it was 17.7%; with U251 CNS it was -67.5% (active); in the assay with PC-3 prostate, -36.8% (active); in the assay with SK-MEL-5 melanoma, 8.56% (active). The growth in the assay on UACC-62 melanoma is 31.9%; in the assay on LOX IMVI melanoma it was -93.7% (active); with SK-MEL-28 melanoma it was -75.9% (active); in the assay on SK-MEL-2 melanoma it was -50.2% (active); with EKVX NSCLC it was -95.4% (active); with SN12C renal, -76.8% (active). In addition, the growth with UO-31 renal is -39.9% (active); with TK-10 renal, -78.3% (active); with ACHN renal it was 2.74% (active); in the assay with CAKI-1 renal, -92.3% (active); in the assay on A498 renal it was -80.8% (active); with CCRF-CEM leukemia, -13.5% (active). Besides, the growth in the assay on MOLT-4 leukemia was -13.6% (active).
Take `COc1ccc(OC)c(/C=C2\Oc3cc(O)ccc3C2=O)c1`: the growth in the assay on HT29 colon was 100%; with SNB-75 CNS, 88.6%; in the assay on SNB-19 CNS, 95.5%; with U251 CNS, 89.5%; in the assay with PC-3 prostate, 95.5%; in the assay with SK-MEL-5 melanoma, 92.4%. The growth is 89% with UACC-62 melanoma; 88.6% in the assay on LOX IMVI melanoma; 88.5% with SK-MEL-28 melanoma; 98.6% in the assay on SK-MEL-2 melanoma; 91.4% with EKVX NSCLC; 85.8% in the assay with SN12C renal. Also, the growth is 60.3% with UO-31 renal; 68.3% with ACHN renal; 93.7% with CAKI-1 renal; 96.1% with CCRF-CEM leukemia; 100% in the assay with MOLT-4 leukemia.
`c1ccc2cc(Cn3c(-c4ccc5ccccc5c4)[n+](Cc4ccc5ccccc5c4)c4ccccc43)ccc2c1`: the growth with HT29 colon was -71.7% (active); in the assay on SNB-75 CNS it was -69.5% (active); in the assay on SNB-19 CNS it was -76.4% (active); in the assay with U251 CNS, -78.6% (active); with PC-3 prostate, -57.8% (active); in the assay on SK-MEL-5 melanoma, -97.2% (active). The growth with UACC-62 melanoma is -87.8% (active); with LOX IMVI melanoma it was -98.8% (active); in the assay with SK-MEL-28 melanoma it was -55.3% (active); in the assay with SK-MEL-2 melanoma it was -67.7% (active); in the assay with EKVX NSCLC, -11.7% (active); with SN12C renal, -88.2% (active). The growth in the assay on UO-31 renal is -77.1% (active); in the assay with ACHN renal, -51.5% (active); in the assay on CAKI-1 renal it was -67.3% (active); in the assay on A498 renal, -64% (active); in the assay with MOLT-4 leukemia, -35.4% (active).
In the case of `O=C1c2c(c3c4cc(Br)ccc4[nH]c3c3ccc4ccccc4c23)C(=O)N1O`, the growth was 30% in the assay with HT29 colon; 79.8% in the assay on SNB-75 CNS; 85.1% in the assay with SNB-19 CNS; 68.5% in the assay with U251 CNS; 79% in the assay on PC-3 prostate; 96.7% in the assay on SK-MEL-5 melanoma. Further, the growth in the assay on UACC-62 melanoma was 59.9%; with LOX IMVI melanoma, 67.8%; in the assay on SK-MEL-28 melanoma, 106%; in the assay with SK-MEL-2 melanoma, 106%; in the assay on EKVX NSCLC, 87.3%; in the assay on SN12C renal it was 92.2%. Further, the growth is 101% with UO-31 renal; 117% in the assay with TK-10 renal; 73.3% in the assay on ACHN renal; 69.6% in the assay on CAKI-1 renal; 54.1% with CCRF-CEM leukemia; 68.5% with MOLT-4 leukemia.
In the case of `CCC(C)Oc1cc(/C=N/NC(=O)c2cnn3c2NC(c2ccccc2)C3)ccc1OC` (stereo not given), the growth in the assay on HT29 colon is 15%; with SNB-75 CNS it was -12.2% (active); in the assay on SNB-19 CNS, 38.6%; in the assay on U251 CNS, 34.8%; with PC-3 prostate it was 25.3%; in the assay with SK-MEL-5 melanoma, 21.2%. Further, the growth with UACC-62 melanoma is 36%; with LOX IMVI melanoma, 26.1%; with SK-MEL-28 melanoma, 59.1%; in the assay with SN12C renal, 47%; with UO-31 renal it was 53.8%; in the assay on TK-10 renal it was 70.7%. For the same molecule, the growth in the assay with ACHN renal is 40.7%; with CAKI-1 renal, 35.9%; with CCRF-CEM leukemia it was 23.1%; in the assay on MOLT-4 leukemia it was 24.9%.
In the case of `O=c1oc2ccccc2cc1-c1csc(N/N=C/c2cc3ccccc3nc2Cl)n1`, the growth in the assay on HT29 colon is 100%; with SNB-75 CNS, 96.7%; in the assay with SNB-19 CNS, 96.1%; in the assay with U251 CNS, 97.2%; with PC-3 prostate, 95%; in the assay with SK-MEL-5 melanoma, 98.4%. Further, the growth in the assay on UACC-62 melanoma is 91.8%; in the assay with LOX IMVI melanoma, 101%; in the assay with SK-MEL-28 melanoma, 102%; in the assay on SK-MEL-2 melanoma it was 106%; in the assay with EKVX NSCLC, 96.1%; in the assay on SN12C renal, 90.6%. Also, the growth is 91% in the assay with UO-31 renal; 116% in the assay on TK-10 renal; 101% in the assay on ACHN renal; 87.5% in the assay with CAKI-1 renal; 111% in the assay with CCRF-CEM leukemia; 132% in the assay on MOLT-4 leukemia.
For `CCCCC(=O)N/N=C/c1cc(I)cc(I)c1O`, the growth with HT29 colon is 56.2%; in the assay with SNB-75 CNS it was 62.8%; in the assay with SNB-19 CNS it was 62.9%; in the assay on PC-3 prostate, 47%; with SK-MEL-5 melanoma, 78.9%; in the assay with UACC-62 melanoma, 38.8%. Besides, the growth was 38.9% with LOX IMVI melanoma; 58.8% in the assay with SK-MEL-28 melanoma; 64.3% in the assay on SK-MEL-2 melanoma; 56.3% in the assay on SN12C renal; 34.9% in the assay on UO-31 renal; 49.3% in the assay on TK-10 renal. For the same molecule, the growth with ACHN renal was 23.6%; in the assay on CAKI-1 renal, 21.6%; in the assay on A498 renal, 70.4%; with CCRF-CEM leukemia, 14.9%; in the assay with MOLT-4 leukemia, 28.2%.
As to `Cn1c2ccccc2c2nn(C(=O)c3ccccc3)c(=O)nc21`, the growth in the assay on HT29 colon was 105%; in the assay on SNB-75 CNS, 105%; with SNB-19 CNS it was 99%; in the assay with PC-3 prostate it was 92.4%; in the assay on UACC-62 melanoma it was 105%; in the assay on LOX IMVI melanoma, 99.3%. For the same molecule, the growth was 113% in the assay on SK-MEL-2 melanoma; 73.4% in the assay with UO-31 renal; 105% in the assay on ACHN renal; 103% in the assay with CAKI-1 renal; 108% in the assay with A498 renal; 96.9% in the assay with CCRF-CEM leukemia. Moreover, the growth in the assay with MOLT-4 leukemia was 104%.
In the case of `COC(=O)c1c2c(c(C)[n+]([O-])c1C)C(=O)C=C(NCc1ccc(Cl)cc1)C2=O`, the growth in the assay with HT29 colon is 2.63% (active); in the assay on SNB-75 CNS, -94.8% (active); with SNB-19 CNS, -23.5% (active); with U251 CNS, -7.46% (active); in the assay with PC-3 prostate, 1.07% (active); in the assay on SK-MEL-5 melanoma, -98.8% (active). In addition, the growth was -65.5% (active) in the assay with UACC-62 melanoma; -23.2% (active) in the assay on LOX IMVI melanoma; 10.6% in the assay with SK-MEL-28 melanoma; -30.9% (active) with SK-MEL-2 melanoma; -50% (active) in the assay on EKVX NSCLC; -9.07% (active) with UO-31 renal. Besides, the growth with TK-10 renal was 21.7%; in the assay with ACHN renal it was -19.1% (active); in the assay with CAKI-1 renal it was -3.15% (active); in the assay on MOLT-4 leukemia, -32.2% (active).

The record behind these values is PubChem BioAssay (NCI).
